Experimental data taken from PubChem BioAssay (Tox21).
Results filed as inconclusive are left out. Active and inactive are the calls of the source. Unless noted, calls come from the whole dose curve.

Key:
[1] = Nuclear factor erythroid 2-related factor 2/antioxidant responsive element (Nrf2/ARE) small molecule agonists: qHTS cell viability counter screen in human keratinocytes (AID 1919968; active = well fitted curve in the direction sought with a large enough effect in the repeat runs; an effect the other way counts as inactive or inconclusive; note: nearly all actives have a fitted effect of over 55% in size; note: potency is the fitted concentration of half-maximal effect)
Outline: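 HaCaT ARE reporter line, 1,500 cells/well; 5 h settle, 37 C/5% CO2; cpd in DMSO pinned; 23 h exposure; CellTiter-Fluor, 1 h; fluorescence.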

[2] = Nuclear factor erythroid 2-related factor 2/antioxidant responsive element (Nrf2/ARE) small molecule agonists: luciferase reporter gene qHTS assay in human keratinocytes (AID 1919969); note: nearly all actives have a fitted effect of over 35% in size; note: potency is the fitted concentration of half-maximal effect
[3] = target: Gonadotropin-releasing hormone receptor (Homo sapiens) (UniProt P30968); assay: Human gonadotropin-releasing hormone receptor (GnRHR) small molecule agonists, calcium flux assay in GnRHR-HEK293 cells (AID 1920063); note: nearly all actives have a fitted effect of over 35% in size
Outline: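 GnRHR-HEK293, 1500 cells/well, 18 h 37 C/5% CO2; Ca dye 1 h 37 C; cpd pinned (DMSO), agonist mode; kinetic FL 480/540, 3 min, 1 s reads; 15 conc, n=3.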

[4] = target: KiSS-1 receptor (Homo sapiens) (UniProt Q969F8); assay: Human kisspeptin (KISS1R) small molecule agonists, calcium flux assay in KISS1R-HEK293 cells (AID 1920064; active = well fitted curve in the direction sought with a large enough effect in the repeat runs; an effect the other way counts as inactive or inconclusive)
Outline: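 Stable human KISS1R HEK293 line; 18 h plating, 37 C/5% CO2; calcium dye 1 h 37 C; compound pin transfer; kinetic fluorescence Ex/Em 480/540, 3 min.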

[5] = G protein-coupled receptor (GPCR) small molecule agonists, calcium flux assay: HEK293 wild type cell line counter screen (AID 1920065)
Outline: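 Kinetic fluorescence at Ex/Em 480/540, recorded every second over 3 min, served as the read-out after compound addition. Each compound was tested at 15 concentrations in triplicate on cells pre-loaded with calcium dye for 1 h.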

[6] = p53 small molecule agonists, cell-based qHTS assay with human liver microsomes (AID 1963577);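 note: p53 response element beta-lactamase reporter cells with liver microsomes plus NADPH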
Outline: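 With metabolic activation: human liver microsomes (0.5 mg/mL final) plus NADPH (0.5 mg/mL final) added alongside compounds to p53RE-bla cells; 16 h 37 C exposure; beta-lactamase read by LiveBLAzer fluorescence.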

[7] = p53 small molecule agonists, cell-based qHTS assay (AID 1963582; active = well fitted activation curve with a large enough effect in the signal ratio in the repeat runs, not every such curve was filed as active; the % refers to the signal ratio; note: potency is the fitted concentration of half-maximal effect)
Outline: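 Reporter line: p53RE-bla. Pre-incubation 5 h, 37 C, 5% CO2; compound (DMSO, pin tool) 16 h, 37 C; B/G FRET substrate 2 h RT; fluorescence intensity read.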

[8] = target: 5-hydroxytryptamine receptor 2A (Homo sapiens) (UniProt P28223); assay: 5-hydroxytryptamine receptor 2A (HTR2A) small molecule agonists, cell-based qHTS assay (AID 1963587); note: nearly all actives have a fitted effect of over 30% in size
Outline: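 Kinetic calcium-flux fluorescence (2 min, 1 sec intervals) after compound addition in agonist mode. HTR2A-CHO cells were cultured 18 h, then dye-loaded 1 h at 37 C.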

[9] = target: Beta-2 adrenergic receptor (Homo sapiens) (UniProt P07550); assay: Adrenergic beta2 receptor (ADRB2) small molecule antagonists, cell-based qHTS assay (AID 1963592); note: nearly all actives have a fitted effect of over 50% in size; note: potency is the fitted concentration of half-maximal effect
Outline: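 Cells (CHO, stable ADRB2 overexpression) incubated 18-20hr at 37C; compounds added from DMSO; agonist mix (1nM isoproterenol, 100uM IBMX, 25uM Ro-20-1724) added; 0.5hr RT; d2-cAMP and anti-cAMP-cryptate added; 1hr RT; 665/615 nm read.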

[10] = target: D(2) dopamine receptor (Homo sapiens) (UniProt P14416); assay: Dopamine D2 receptor (DRD2) small molecule agonists, cell-based qHTS assay (AID 1963594); note: nearly all actives have a fitted effect of over 35% in size
Outline: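 cAMP accumulation in DRD2-HEK293 cells measured by HTRF after 1 h detection; compounds added 10 min before NKH477 (200nM […]) forskolin-analogue stimulation, 30 min at room temperature, with Ro20-1724 present at 0.1 mM final.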

[11] = p53 small molecule agonists, cell-based qHTS assay with rat liver microsomes (AID 1963578)
Outline: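 Metabolic activation by rat liver microsomes and NADPH, each 0.5 mg/mL final, added right after compounds to p53RE-bla reporter cells (4,000/well, plated 5 h earlier). 16 h at 37 C, then LiveBLAzer substrate for 2 h at room temperature in the dark; fluorescence read-out.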

[12] = p53 small molecule agonists, cell-based qHTS assay with human liver microsomes: qHTS cell viability counter screen (AID 1963579); note: nearly all actives have a fitted effect of over 45% in size; note: potency is the fitted concentration of half-maximal effect
Outline: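 Metabolic activation used human liver microsomes and NADPH, both 0.5 mg/mL final, over 16 hours at 37 C on p53RE-bla cells (4,000/well). Cytotoxicity measured by CellTiter-Glo luminescence, 30 min at room temperature.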

[13] = p53 small molecule agonists, cell-based qHTS assay with rat liver microsomes: qHTS cell viability counter screen (AID 1963580); note: nearly all actives have a fitted effect of over 45% in size; note: potency is the fitted concentration of half-maximal effect
Outline: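 Intracellular ATP, by CellTiter-Glo luminescence, defines viability. HCT-116 p53RE-bla cells, 4,000 per well, were compound-treated in the presence of rat liver microsomes and NADPH for 16 h at 37 C.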

[14] = p53 small molecule agonists, cell-based qHTS assay: qHTS cell viability counter screen (AID 1963581); note: nearly all actives have a fitted effect of over 45% in size
Outline: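 HCT-116 p53RE-bla cells, 4,000/well, plated 5 h before compound pin transfer; 16 h at 37 C; bla substrate 2 h RT; then CellTiter-Glo, 30 min RT, luminescence.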

[15] = target: 5-hydroxytryptamine receptor 2A (Homo sapiens) (UniProt P28223); assay: 5-hydroxytryptamine receptor 2A (HTR2A) small molecule antagonists, cell-based qHTS assay (AID 1963586); note: nearly all actives have a fitted effect of over 45% in size; note: potency is the fitted concentration of half-maximal effect
Outline: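 Antagonist-mode intracellular calcium assay: DOI (4 nM) added after 5 min compound pre-incubation at room temperature to dye-loaded HTR2A-CHO cells. Fluorescence followed for 3 min, sampled every second.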

[16] = target: Muscarinic acetylcholine receptor M1 (Homo sapiens) (UniProt P11229); assay: Cholinergic receptor muscarinic 1 (CHRM1) small molecule antagonists, cell-based qHTS assay (AID 1963588); note: nearly all actives have a fitted effect of over 40% in size; note: potency is the fitted concentration of half-maximal effect
Outline: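 CHRM1-CHO calcium-flux assay, antagonist mode. Cells were seeded 18 h, dye-loaded 1 h at 37 C and given compound for 5 min at RT, then acetylcholine was added at 50nM. FDSS fluorescence was read 3 min; 15 concentrations, three runs.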

[17] = cAMP Responsive Elements (CRE) small molecule agonists, cell-based qHTS assay (AID 1963590)
Outline: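 HEK 293T CRE-bla, 2,000 cells/well, 18 h preincubation 37 C/5% CO2; cpds (DMSO) pinned, 3 h; LiveBLAzer B/G FRET substrate, 2 h RT.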

[18] = cAMP Responsive Elements (CRE) small molecule antagonists, cell-based qHTS assay (AID 1963591; active = well fitted inhibition curve with a large enough effect in the signal ratio in the repeat runs, not every such curve was filed as active; the % refers to the signal ratio)
Outline: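 Beta-lactamase reporter read by FRET substrate (LiveBLAzer B/G) after 2 h at room temperature. CRE-bla HEK293T cells had received compound plus 0.25 uM (final) NKH477 for 3 h at 37 °C.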

[19] = target: D(2) dopamine receptor (Homo sapiens) (UniProt P14416); assay: Dopamine D2 receptor (DRD2) small molecule antagonists, cell-based qHTS assay (AID 1963595; active = well fitted inhibition curve with a large enough effect in the signal ratio in the repeat runs, with a control signal flat; the % refers to the signal ratio; note: potency is the fitted concentration of half-maximal effect)
Outline: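 Readout: HTRF cAMP, cAMP-d2 competing with cellular cAMP for anti-cAMP cryptate, read after 1 h. Cells: DRD2-HEK293. Conditions: 0.1 mM Ro20-1724, 12 nM quinpirole, 200 nM NKH477, 30 min RT.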

[20] = target: Muscarinic acetylcholine receptor M1 (Homo sapiens) (UniProt P11229); assay: Cholinergic receptor muscarinic 1 (CHRM1) small molecule agonists, cell-based qHTS assay (AID 1963589); note: nearly all actives have a fitted effect of over 35% in size; note: potency is the fitted concentration of half-maximal effect
Outline: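 Human M1 in stable CHO line; 18 h plating, 1 h dye load 37 C; cpd added (agonist mode); Ca2+ fluorescence kinetic read, 1 s intervals; 15 conc, 3 runs.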

Measured: Potency

Muscarinic acetylcholine receptor M1 (Homo sapiens), sequence (P11229 whole entry, looked up): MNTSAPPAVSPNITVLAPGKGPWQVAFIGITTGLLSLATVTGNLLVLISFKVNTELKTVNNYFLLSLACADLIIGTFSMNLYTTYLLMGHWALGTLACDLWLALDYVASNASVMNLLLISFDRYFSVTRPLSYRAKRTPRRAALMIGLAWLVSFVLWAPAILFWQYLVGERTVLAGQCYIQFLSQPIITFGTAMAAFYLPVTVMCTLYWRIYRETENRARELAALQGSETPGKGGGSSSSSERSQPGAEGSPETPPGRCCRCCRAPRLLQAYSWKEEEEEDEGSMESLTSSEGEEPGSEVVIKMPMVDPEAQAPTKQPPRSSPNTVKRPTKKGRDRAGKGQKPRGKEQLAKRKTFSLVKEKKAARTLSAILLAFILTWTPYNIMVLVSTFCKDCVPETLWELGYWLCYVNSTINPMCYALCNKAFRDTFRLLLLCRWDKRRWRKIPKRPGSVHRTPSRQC
Beta-2 adrenergic receptor (Homo sapiens), sequence (P07550 whole entry, looked up): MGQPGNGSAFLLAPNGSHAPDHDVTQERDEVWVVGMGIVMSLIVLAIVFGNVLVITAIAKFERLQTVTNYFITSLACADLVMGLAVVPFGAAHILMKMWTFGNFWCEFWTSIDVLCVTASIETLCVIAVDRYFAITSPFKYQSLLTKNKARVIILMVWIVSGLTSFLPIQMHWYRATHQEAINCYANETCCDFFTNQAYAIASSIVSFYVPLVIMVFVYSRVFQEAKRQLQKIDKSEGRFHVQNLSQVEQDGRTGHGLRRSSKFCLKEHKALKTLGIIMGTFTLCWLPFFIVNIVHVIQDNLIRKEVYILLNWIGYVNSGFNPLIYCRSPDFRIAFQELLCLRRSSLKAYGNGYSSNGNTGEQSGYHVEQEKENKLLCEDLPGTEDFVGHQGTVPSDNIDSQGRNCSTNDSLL
D(2) dopamine receptor (Homo sapiens), sequence (P14416 whole entry, looked up): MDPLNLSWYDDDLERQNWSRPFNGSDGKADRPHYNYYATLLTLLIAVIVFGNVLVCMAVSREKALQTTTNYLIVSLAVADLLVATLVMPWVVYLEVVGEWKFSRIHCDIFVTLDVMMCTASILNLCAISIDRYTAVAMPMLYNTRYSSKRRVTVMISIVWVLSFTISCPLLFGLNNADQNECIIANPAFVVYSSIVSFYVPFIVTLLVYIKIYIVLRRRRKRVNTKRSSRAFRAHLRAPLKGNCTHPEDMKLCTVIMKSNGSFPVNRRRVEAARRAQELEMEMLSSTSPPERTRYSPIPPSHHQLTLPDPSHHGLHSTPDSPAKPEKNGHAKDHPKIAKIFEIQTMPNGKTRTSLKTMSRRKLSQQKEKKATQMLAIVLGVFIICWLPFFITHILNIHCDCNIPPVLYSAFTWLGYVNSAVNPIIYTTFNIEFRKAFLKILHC
Gonadotropin-releasing hormone receptor (Homo sapiens), sequence (P30968 whole entry, looked up): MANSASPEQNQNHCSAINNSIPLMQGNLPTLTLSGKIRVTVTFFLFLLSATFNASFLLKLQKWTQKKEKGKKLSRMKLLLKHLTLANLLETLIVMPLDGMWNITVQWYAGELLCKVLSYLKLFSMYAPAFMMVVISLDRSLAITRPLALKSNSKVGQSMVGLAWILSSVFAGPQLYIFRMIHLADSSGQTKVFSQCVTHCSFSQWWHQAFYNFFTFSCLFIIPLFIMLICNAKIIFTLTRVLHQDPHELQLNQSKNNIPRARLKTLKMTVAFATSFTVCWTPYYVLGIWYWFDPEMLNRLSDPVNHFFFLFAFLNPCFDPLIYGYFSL
5-hydroxytryptamine receptor 2A (Homo sapiens), sequence (P28223 whole entry, looked up): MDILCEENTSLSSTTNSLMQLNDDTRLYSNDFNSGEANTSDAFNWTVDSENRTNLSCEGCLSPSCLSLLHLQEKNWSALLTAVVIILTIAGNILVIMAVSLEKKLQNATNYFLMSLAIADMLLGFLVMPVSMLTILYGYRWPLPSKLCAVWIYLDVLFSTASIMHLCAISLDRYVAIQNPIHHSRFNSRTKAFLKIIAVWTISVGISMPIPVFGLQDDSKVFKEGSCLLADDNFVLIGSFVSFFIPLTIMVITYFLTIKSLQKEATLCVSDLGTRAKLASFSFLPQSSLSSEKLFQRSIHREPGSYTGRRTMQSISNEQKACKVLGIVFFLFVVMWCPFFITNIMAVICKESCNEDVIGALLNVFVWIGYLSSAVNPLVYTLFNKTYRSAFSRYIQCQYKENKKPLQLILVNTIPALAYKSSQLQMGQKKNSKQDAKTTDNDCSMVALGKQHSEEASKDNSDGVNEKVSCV
KiSS-1 receptor (Homo sapiens), sequence (Q969F8 whole entry, looked up): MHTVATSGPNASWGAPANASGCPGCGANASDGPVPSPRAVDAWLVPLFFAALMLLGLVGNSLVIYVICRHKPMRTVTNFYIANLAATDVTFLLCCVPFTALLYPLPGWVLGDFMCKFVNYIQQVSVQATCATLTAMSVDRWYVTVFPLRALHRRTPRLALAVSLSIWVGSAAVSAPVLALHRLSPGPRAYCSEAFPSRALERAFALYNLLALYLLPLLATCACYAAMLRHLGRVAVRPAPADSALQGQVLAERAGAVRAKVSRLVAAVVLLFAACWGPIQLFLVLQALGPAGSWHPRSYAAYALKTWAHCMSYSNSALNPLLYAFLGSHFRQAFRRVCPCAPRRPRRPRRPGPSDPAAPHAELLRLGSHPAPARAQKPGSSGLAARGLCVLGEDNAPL

O=[N+]([O-])c1cc([N+](=O)[O-])c2ccccc2c1
inactive: [1] | [3] | [4] | [5] | [6] | [7] | [8] | [9] | [10]
active: [2] 17.2 µM

C[N+](C)(C)CC1CO1 (stereo unspecified)
inactive: [1] | [2] | [3] | [4] | [5] | [11] | [12] | [13] | [14] | [7] | [15] | [8] | [16] | [17] | [18] | [9] | [10] | [19]

CCCCCCCCBr
inactive: [1] | [2] | [3] | [4] | [5] | [11] | [12] | [13] | [14] | [7] | [15] | [16] | [20] | [17] | [18] | [10]

CCOC(=O)OC1=C(c2cc(C)ccc2C)C(=O)NC12CCC(OC)CC2 (stereo unspecified)
inactive: [1] | [2] | [3] | [4] | [5] | [11] | [13] | [14] | [15] | [8] | [16] | [20] | [18] | [9] | [10] | [19]
active: [12] 40.8 µM

CC(C)[N+](=O)[O-]
inactive: [1] | [2] | [3] | [4] | [5] | [6] | [13] | [14] | [8] | [16] | [20] | [18] | [9] | [10] | [19]

COc1cccc(C(=O)CCN[C@@H](C)[C@H](O)c2ccccc2)c1
active: [2] 33.5 µM | [19] 15 µM
inactive: [1] | [3] | [4] | [5] | [11] | [12] | [13] | [14] | [7] | [16] | [20] | [17] | [9] | [10]

CC1=NNC(=O)N(/N=C/c2cccnc2)C1
inactive: [1] | [2] | [3] | [4] | [5] | [11] | [12] | [13] | [14] | [7] | [15] | [8] | [16] | [20] | [17] | [18] | [9] | [10] | [19]

CCCCP(CCCC)CCCC
inactive: [1] | [2] | [3] | [4] | [5] | [11] | [12] | [13] | [14] | [15] | [8] | [16] | [20] | [18] | [9] | [10] | [19]

O=[N+]([O-])c1c(Cl)c(Cl)cc(Cl)c1Cl
inactive: [3] | [4] | [5] | [11] | [12] | [14] | [18] | [9]
active: [1] 43.3 µM | [2] 9.69 µM | [13] 36.3 µM | [16] 11.2 µM | [20] 3.47 µM

O=c1oc2ccccc2c(O)c1Cc1c(O)c2ccccc2oc1=O
inactive: [1] | [2] | [3] | [4] | [5] | [11] | [12] | [13] | [18] | [9] | [10] | [19]
active: [7] 5 µM

COC(=O)C(C)N(C(=O)Cc1ccccc1)c1c(C)cccc1C (stereo unspecified)
inactive: [1] | [2] | [3] | [4] | [5] | [11] | [12] | [13] | [14] | [15] | [16] | [20] | [10] | [19]

CN1C2CCC(C)(C)C1CC(OC(=O)C(O)(c1cccs1)c1cccs1)C2 (stereo unspecified)
inactive: [1] | [2] | [3] | [4] | [5] | [11] | [12] | [13] | [14] | [7] | [15] | [8] | [17] | [18] | [9] | [10] | [19]

O=C(O)COc1ccc(Cl)cc1
inactive: [1] | [2] | [3] | [4] | [5] | [11] | [12] | [13] | [14] | [7] | [8] | [16] | [9] | [10] | [19]

Fc1ccc(C(OCCN2CCN(CCCc3ccccc3)CC2)c2ccc(F)cc2)cc1
inactive: [2] | [3] | [4] | [5] | [11] | [12] | [13] | [14] | [8] | [16] | [20] | [10]
active: [1] 13.3 µM | [15] 1.3 µM | [9] 29.8 µM | [19] 26.6 µM
